# Laboratory results: PMC4336329 (PLoS ONE, 2015)
# Hit rate of the full screen: of about 310,000 compounds, about 2,200 (0.71%) showed an effect of 50% or more. Effects have a minus sign here. Only a selection was taken, and strong results are over-represented in it overall.
# Target: human ether-à-go-go-related gene (hERG) potassium channel (human, UniProt Q12809)
# Test: primary screen, population patch clamp on CHO cells stably expressing hERG; higher = less effect of the substance
# Sequence of human ether-à-go-go-related gene (hERG) potassium channel (Q12809 whole entry, looked up): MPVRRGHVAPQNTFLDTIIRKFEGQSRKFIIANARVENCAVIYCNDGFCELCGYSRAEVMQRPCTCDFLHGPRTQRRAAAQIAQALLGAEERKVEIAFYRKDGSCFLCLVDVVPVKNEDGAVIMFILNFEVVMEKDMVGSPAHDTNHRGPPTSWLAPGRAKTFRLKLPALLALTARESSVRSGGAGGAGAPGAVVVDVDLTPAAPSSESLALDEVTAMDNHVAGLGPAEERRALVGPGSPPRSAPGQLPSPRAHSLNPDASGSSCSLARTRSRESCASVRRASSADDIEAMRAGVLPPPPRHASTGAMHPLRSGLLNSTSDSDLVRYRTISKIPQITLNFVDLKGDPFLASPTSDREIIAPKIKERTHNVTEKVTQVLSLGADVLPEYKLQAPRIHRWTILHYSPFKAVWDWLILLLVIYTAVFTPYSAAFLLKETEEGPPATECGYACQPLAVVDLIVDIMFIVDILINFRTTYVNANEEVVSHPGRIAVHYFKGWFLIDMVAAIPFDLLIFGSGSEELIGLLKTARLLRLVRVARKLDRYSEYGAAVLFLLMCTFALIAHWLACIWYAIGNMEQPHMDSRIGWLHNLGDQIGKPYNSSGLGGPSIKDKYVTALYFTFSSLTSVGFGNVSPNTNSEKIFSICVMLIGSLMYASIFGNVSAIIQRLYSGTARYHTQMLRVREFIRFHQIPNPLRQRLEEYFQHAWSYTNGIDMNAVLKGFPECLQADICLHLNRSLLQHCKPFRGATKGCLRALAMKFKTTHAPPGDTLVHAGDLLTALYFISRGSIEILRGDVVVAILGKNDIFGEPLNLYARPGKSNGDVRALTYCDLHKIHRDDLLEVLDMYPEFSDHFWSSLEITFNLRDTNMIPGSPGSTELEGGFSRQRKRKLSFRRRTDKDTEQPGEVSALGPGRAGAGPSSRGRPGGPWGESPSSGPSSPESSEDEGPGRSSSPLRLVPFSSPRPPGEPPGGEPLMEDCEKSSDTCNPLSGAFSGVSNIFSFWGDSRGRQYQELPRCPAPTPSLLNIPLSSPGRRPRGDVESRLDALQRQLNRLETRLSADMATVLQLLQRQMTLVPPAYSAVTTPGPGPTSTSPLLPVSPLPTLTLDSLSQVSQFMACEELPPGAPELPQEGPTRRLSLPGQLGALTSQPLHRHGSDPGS
row,Structure (SMILES),"hERG current change (%, negative = inhibition) at 1uM"
1,COc1ccc(S(=O)(=O)N2CCN(C/C=C/c3ccccc3)CC2)cc1NC(C)=O,-54.2%
2,COc1ccc(CCNC(=O)c2cc3c(=O)n4cccc(C)c4nc3n(CC3CCCO3)c2=N)cc1 (stereo not drawn),-79.4%
3,Cc1[nH]ccc(=O)c1OCc1c(F)cccc1Cl,12.8%
4,CC1CCN(CC(=O)Nc2ccccc2C(=O)NC2CC2)CC1,5.31%
5,COc1ccc(NC(=O)CN2CCN(CC(=O)Nc3ccccc3F)CC2)c(OC)c1,-19.6%
6,O=C(c1ccco1)N1CCN(C(=O)C2CC(c3ccc(F)cc3)=NO2)CC1 (stereo not drawn),-59.7%
7,CCOC(=O)N1CCN(C(=O)/C(=C/c2cccc3ccccc23)NC(=O)c2ccc(OC)cc2)CC1,-10.5%
8,COc1ccccc1CNn1c(-c2cccc(C)c2)nc2ccccc2c1=O,5.72%
9,O=C1C=C(NCc2ccncc2)CC(c2ccccc2)C1 (stereo not drawn),-22.8%
10,COc1ccccc1NC(=O)c1ccc(COc2ccccc2Br)o1,13.8%
11,CC(C)Cn1c(CN(C)Cc2ccccc2)nc2c1c(=O)n(C)c(=O)n2C,-6.95%
12,c1ccc(CSc2nncn2-c2ccccn2)cc1,7.05%
13,CNC(=S)Nc1cc(C(F)(F)F)ccc1Cl,-4.86%
14,COc1ccccc1CNC(=O)C1CCN(S(=O)(=O)c2ccc3c(c2)OCCCO3)CC1,-1.02%
15,Cc1ccc(CN2CCC(c3nc4ccc(Cl)cc4[nH]3)CC2)cc1,-91.8%
16,CCCNC(=O)C1CC(=O)N(c2ccc(OCC(=O)Nc3cccc(C)c3C)cc2)C1 (stereo not drawn),11%
17,NNC(=O)c1cncn1-c1ccc(F)cc1,12.3%
18,Cc1ccc(C#N)c(SCc2cccc(Br)c2)n1,17.2%
19,CCOC(=O)C(=CNNc1c(C)csc1C(=O)OC)C(=O)OCC,16.7%
20,NC(=O)c1sc2nc(N3CCCCC3)c3c(c2c1N)CCCC3,4.86%
21,Cc1cccc(COc2coc(CN3CCN(C(=O)c4ccco4)CC3)cc2=O)c1,-7.28%
22,Cc1ccc(S(=O)(=O)NCC(c2cccnc2)N2CCN(Cc3ccccc3)CC2)cc1 (stereo not drawn),-39.6%
23,Cc1ccc(CNS(=O)(=O)c2ccc3c(c2)C(C)(C)C(=O)N3C)cc1,7.06%

row,Structure (SMILES),"hERG current change (%, negative = inhibition) at 1uM"
1,CSc1ccc(CN2CCN(C(=O)c3ccc([N+](=O)[O-])cc3)CC2)cc1.O=C(O)C(=O)O,-78.1%
2,O=S(=O)(c1ccc(F)c(F)c1)N1CCN(Cc2ccc3c(c2)OCO3)CC1,-9.04%
3,COc1cc(NC(=O)c2ccccc2F)c(OC)cc1NC(=O)CN1CCCCC1.Cl,1.58%
4,CC(=O)N1CCN(CC(=O)Nc2ccccc2Sc2ccccc2)CC1,-29.8%
5,CCOc1ccc(NC(=O)CN2CCN(CC(=O)Nc3ccc(C(N)=O)cc3)CC2)cc1,-36.9%
6,COc1ccc([N+](=O)[O-])cc1NC(=O)CSCc1ccccc1,13.5%
7,CC12CN3CC(C)(CN(C1)C3c1ccccc1)C2O (stereo not drawn),9.98%
8,Cc1ccc(C)c(N/C(N)=N/c2nc(C)cc(C)n2)c1,-8.3%
9,O=S(=O)(c1ccccc1OC(F)(F)F)N1CCN(c2ccnc3cc(Cl)ccc23)CC1,9.89%
10,Cc1c(C(=O)N2CCOCC2)[nH]c2ccc(OCc3ccccc3)cc12,-1.19%
11,CN1CCN(C(=O)c2cnn(-c3ccccc3)c2NC(=O)c2ccc(Br)cc2)CC1,-88.5%
12,CC[C@]12CCCN3CCc4c(n(c5ccccc45)C(=O)C1)C32 (stereo partly drawn),-50.5%
13,COc1ccc(S(=O)(=O)N(C)CC(=O)Nc2ccccc2SC)cc1Cl,11.6%
14,Cc1noc(C)c1COC(=O)c1cccc(S(=O)(=O)N2c3ccccc3CC2C)c1 (stereo not drawn),10.5%
15,CCN1CCN(Cc2nc(N)nc(Nc3ccc(C)c(C)c3)n2)CC1,-14.8%
16,Cc1ccc(CNC(=O)c2nn(C)c(C)c2[N+](=O)[O-])cc1,5.74%
17,CCOc1cc(C(=O)Nc2cccc3ncccc23)cc(OCC)c1OCC,-2.81%
18,CN1CCN(C(=O)c2ccc3c(Cl)c4c(nc3c2)CCCC4)CC1,-0.735%
19,Cl.O=C(OCCN1CCOCC1)c1ccc2c(c1)OCCO2,8.19%
20,CN(C)CCNC(=O)/C(=C/c1ccc(-c2cccc(Cl)c2)o1)NC(=O)c1ccccc1,-31.4%
21,Cc1ccc(C(=O)N/C(=C/c2ccc(-c3cccc([N+](=O)[O-])c3)o2)C(=O)NC(C)C)cc1,10.1%
22,CC(C)(Oc1ccc(Cl)cc1)C(=O)N1CCN(c2ccccn2)CC1,-1.81%
23,Clc1ccc(-c2nnc(NC3=NCCCCC3)o2)cc1,10%

row,Structure (SMILES),"hERG current change (%, negative = inhibition) at 1uM"
1,Cc1ccc(C(=O)NCCNS(=O)(=O)c2ccccc2)cc1,-1.17%
2,O=C(c1cccc(N2C(=O)C3CC=CCC3C2=O)c1)N1CCCc2ccccc21 (stereo not drawn),-16.3%
3,O=[N+]([O-])c1ccc(N2CCN(C(=S)Nc3ccccc3)CC2)cc1,5.2%
4,CS(=O)(=O)O.O.Oc1ccc2c3c1O[C@H]1c4oc5ccccc5c4C[C@@]4(O)[C@@H](C2)N(CC2CC2)CC[C@]314,-68.1%
5,O=C1CCC(/C=C/c2ccccc2)=NN1Cc1ccc(Cl)c(Cl)c1,2.78%
6,Cc1ccc(S(=O)(=O)c2cc3c(=O)n4ccccc4nc3n(Cc3ccco3)c2=N)cc1,-0.218%
7,COC/C=C/C1=CC2=CC(=O)C(C)(OC(=O)c3cnc4ccccc4n3)C(=O)C2=CN1C1CCCCC1 (stereo not drawn),9.88%
8,CCN(CC)S(=O)(=O)c1ccc(NC(=O)COC(=O)c2c[nH]c(=O)[nH]c2=O)cc1,11.1%
9,CC(C)(C)C(=O)N1CCN(c2ccnc3cc(Cl)ccc23)CC1,-55.8%
10,CN1C[C@@H]2C[C@@H](c3cccn3-c3nccs3)N3CCC[C@@]23C1=O,1.26%
11,O=C(O)C(=O)O.O=[N+]([O-])c1cccc(CN2CCN(Cc3ccc(Cl)cc3)CC2)c1,-27.2%
12,CC(=O)NC(c1ccco1)c1ccc2cccnc2c1O (stereo not drawn),-3.48%
13,COc1ccc(C(=O)C2CCCN(Cc3ccc4nonc4c3)C2)cc1F (stereo not drawn),3.27%
14,O=[N+]([O-])c1ccc(CN2CCOCCOCCOCC2)cc1,-20.5%
15,O=C1N(Cc2cccnc2)C[C@@H]2C[C@@H](c3cccc(Oc4ccccc4)c3)N3CCC[C@@]123,-4.79%
16,CCOC(=O)C1(CCOc2ccccc2)CCN(C(=O)c2cncs2)CC1,-27.4%
17,COc1ccc(-c2c[n+]3c4n2CCCCC4=C(c2ccc(Br)cc2)C3)cc1.[Br-],-79.6%
18,COc1ccccc1C(=O)Nc1ccnn1C1CCN(CCC(C)c2ccc(C)o2)CC1 (stereo not drawn),-88.2%
19,C[C@@H](C(=O)NC1CCN(Cc2ccccc2)CC1)N1C(=O)N2CCc3c([nH]c4ccccc34)[C@@]2(C)C1=O,-62.1%
20,C=CCOc1ccccc1/C=N/NC(=O)Cc1ccccc1,14.3%
21,Cc1ccc(C)c(CSc2ccc3nnc(-c4ccccn4)n3n2)c1,-54.3%
22,Nc1nc(N)c(N=Nc2ccc(C(=O)O)cc2)c(N)n1,8.04%
23,CCOC(=O)C1(CCc2ccccc2)CCN(Cc2ccc(O)cc2)CC1,-86.3%

row,Structure (SMILES),"hERG current change (%, negative = inhibition) at 1uM"
1,Cc1cc(C)n(CCCN2CCC(C(=O)Nc3cccc(-c4cccc(F)c4)c3)CC2)n1,-59.9%
2,COc1ccc(CN2[C@@H](CC(C)=O)c3ccc(/C=C/C(C)=O)cc3S2(=O)=O)cc1,-0.639%
3,OCCCn1c(C2CCCN2c2nc(-c3ccc(F)cc3)cs2)nc2cc(C(F)(F)F)ccc21 (stereo not drawn),2.52%
4,COc1ccc(Nc2nnc(SCC(=O)N3CCCC3)s2)cc1,7.15%
5,O=C1C=C(NCc2ccc(Cl)cc2)CC(c2ccco2)C1 (stereo not drawn),-91.3%
6,COCCNS(=O)(=O)c1ccc(C2CNC(=O)C2)cc1 (stereo not drawn),11.3%
7,Cc1cc(C)c2cc(CN(Cc3ccc4c(c3)OCO4)Cc3nnnn3Cc3ccco3)c(=O)[nH]c2c1,10.8%
8,Cc1ccc2nc(-c3ccccc3)nc(SC(C)C(=O)NCc3cccs3)c2c1 (stereo not drawn),16.6%
9,COc1ccc(/C=C/C(=O)Oc2ccc(C)cc2)cc1,1.29%
10,Cc1cccc(NC(=O)CN2CCN(C(=O)C(C)Oc3ccc(C#N)cc3)CC2)c1C (stereo not drawn),-54.7%
11,Clc1ccc(/C=N/Nc2nnc(-c3ncc[nH]3)c3ccccc23)cc1,4.89%
12,CCCCNc1nc2ccccc2n1CC(=O)N1CCc2ccccc2C1,-6.59%
13,COc1ccccc1CCc1nnc(CCC(=O)N(C)Cc2cccc3cnccc23)o1,-53.3%
14,Cc1cccc(CN2CCN(Cc3ccc(-n4cccn4)cc3)CC2CCO)n1 (stereo not drawn),-1.6%
15,Cc1ccc2c(CN3CCN(Cc4ccccc4)CC3)cc(=O)oc2c1,-84%
16,CCOC(=O)C1(CCOc2ccccc2)CCN(Cc2cc(OC)c3c(c2)OCO3)CC1,-7.24%
17,CC(C)COC(=O)CCNc1n[nH]c(=O)[nH]c1=O,3.64%
18,COc1cc(/C=C2/C(=O)NN(c3ccc(F)cc3)C2=O)cc([N+](=O)[O-])c1O,8.07%
19,COC(=O)C(C)NS(=O)(=O)c1ccc(NC(C)=O)cc1 (stereo not drawn),1.66%
20,Cc1cccc(N(CC(O)CN2CCCC2)S(=O)(=O)c2ccccc2)c1 (stereo not drawn),-35.3%
21,CCOc1ccc(N2C(=O)CC(N3CCc4ccccc43)C2=O)cc1 (stereo not drawn),5.06%
